# Compound activity (PubChem)
# MEKK2mut PB1 HTS: signal of MEK5 binding to mutant human MEKK2 PB1 domain. bead flow cytometry, Alexa488-MEK5 binding to MEKK2 mutant. percent response, % at 10 µM. hit rate 0.35% among 290,000. AID 1530; in the data active = percent response above about 24%, passing the limit was not always enough
# CRFBP-R2 block: CRF-BP/CRF-R2 complex antagonism | HEK293 CRF-R2/CRF-BP, CRF-induced calcium fluorescence | inhibition, % at 11.8 µM | hit rate 0.59% among 350,000;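 active = inhibition of the ligand-induced calcium signal above about 50% at the single tested concentration, limit read from the data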
# MEKK3 PB1 HTS: raises or lowers MEK5 binding to the human MEKK3 PB1 domain | Q99759 | bead-based flow cytometry, Alexa488-MEK5 binding to MEKK3; actives lie on both sides; 0 = blocked by unlabeled MEK5, 100 = vehicle | binding response (% of control), % at 10 µM | hit rate 1.4% among 290,000 | AID 1529;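 active = binding response more than 3 SD above or below the average of its plate-row segment, actives on both sides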;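 note: Alexa488 bead fluorescence after subtracting the streptavidin-only scavenger bead signal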
# MEKK2 WT-MEK5: raises or lowers MEK5 binding to wildtype human MEKK2 PB1 domain; Q9Y2U5; binding response (% of control), % at 10 µM; hit rate 1.1% among 290,000; bead flow cytometry, Alexa488-MEK5 binding to MEKK2 WT; actives lie on both sides; AID 1531; in the data active = binding response below about 67% or above about 130%
# ABCB6 inh 2: human ABCB6 transporter inhibition; K562-ABCB6 porphyrin accumulation, flow cytometry, 1 h; hits give low values; Q9NP58; fluorescence ratio to DMSO, % at 10 µM; AID 602162; hit rate 0.19% among 360,000;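 active = fluorescence ratio to DMSO below 75%, the collection mean minus 3 SD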;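 note: signal is porphyrin accumulated inside mitochondria; 100% equals median channel fluorescence of DMSO control wells; lower ratio means ABCB6 inhibition with less porphyrin fluorescence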
# Target sequence (Q9NP58 whole entry, looked up): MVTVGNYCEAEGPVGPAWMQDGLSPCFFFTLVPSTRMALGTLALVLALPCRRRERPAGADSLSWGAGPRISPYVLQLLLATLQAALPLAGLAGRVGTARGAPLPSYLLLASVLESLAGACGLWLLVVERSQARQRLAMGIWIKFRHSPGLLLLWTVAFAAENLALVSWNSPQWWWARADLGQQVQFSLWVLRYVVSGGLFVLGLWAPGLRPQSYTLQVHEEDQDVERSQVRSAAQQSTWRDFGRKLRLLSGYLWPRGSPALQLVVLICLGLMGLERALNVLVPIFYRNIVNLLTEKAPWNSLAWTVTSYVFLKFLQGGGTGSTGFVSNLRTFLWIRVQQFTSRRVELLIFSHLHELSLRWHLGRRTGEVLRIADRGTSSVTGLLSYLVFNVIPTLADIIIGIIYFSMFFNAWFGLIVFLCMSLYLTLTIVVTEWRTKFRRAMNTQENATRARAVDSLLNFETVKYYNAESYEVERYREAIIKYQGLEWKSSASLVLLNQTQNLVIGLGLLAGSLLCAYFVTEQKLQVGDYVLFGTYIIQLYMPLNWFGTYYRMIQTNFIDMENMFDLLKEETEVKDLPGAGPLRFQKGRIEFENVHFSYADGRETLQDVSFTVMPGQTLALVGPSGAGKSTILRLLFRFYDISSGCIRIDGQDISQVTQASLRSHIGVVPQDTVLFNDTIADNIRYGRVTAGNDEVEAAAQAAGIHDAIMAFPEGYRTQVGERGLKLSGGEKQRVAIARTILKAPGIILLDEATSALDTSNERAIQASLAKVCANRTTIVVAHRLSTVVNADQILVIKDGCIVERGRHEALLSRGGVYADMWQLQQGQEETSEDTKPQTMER
# CRFBP-R2 agonist: CRF-BP/CRF-R2 complex agonism. activation, % at 13.2 µM. hit rate 0.46% among 350,000. HEK293 CRF-R2/CRF-BP, calcium dye fluorescence (FLIPR); percent of saturating CRF peptide response. AID 588473;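 active = activation of at least 50%, plus an integration ratio under a set limit after plate pattern correction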;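 note: plate controls were neutral control wells without compound for no effect and CRF at EC100 for full effect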
# MEKK2wt confirm: raises or lowers MEK5 binding to wildtype human MEKK2, retest; shares compounds with MEKK3 PB1 HTS; bead flow cytometry, Alexa488-MEK5 binding to MEKK2 WT; actives lie on both sides; binding response (% of control), % at 10 µM; hit rate 2.4% among 5,900; in the data active = binding response below about 16% or above about 210%; inactive = in between
# MEKK2mut-MEK5: signal of MEK5 binding to mutant human MEKK2, retest. percent response, % at 10 µM. hit rate 2% among 5,900. AID 1893. bead flow cytometry, Alexa488-MEK5 binding to MEKK2 mutant. shares compounds with MEKK3 PB1 HTS; in the data active = percent response mostly above about 71%, no sharp cut-off; inactive = mostly below about 38%;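 note: higher means compound restores mutant binding toward wildtype level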
# MEKK3 confirm: confirmation of inhibitors of MEK5 binding to human MEKK3; shares compounds with MEKK3 PB1 HTS; bead flow cytometry, Alexa488-MEK5 binding to MEKK3; hits give low values; binding response (% of control), % at 10 µM; hit rate 1.8% among 5,900;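 active = binding response below 72% of control, or above a set upper limit, though filed actives all read lower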;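 note: 100% = DMSO only wells and 0% = binding blocked by excess unlabeled MEK5; lower values mean stronger disruption of MEK5 binding to MEKK3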
# An asterisk follows results filed as active; ? = inconclusive; / = no result shown; [ ] = another dose, or the depositor's remark. Shown are actives, neighbours in structure and some others; about 2.9% of the full set was active somewhere.
SMILES,MEKK2mut PB1 HTS,CRFBP-R2 block,MEKK3 PB1 HTS,MEKK2 WT-MEK5,ABCB6 inh 2,CRFBP-R2 agonist,MEKK2wt confirm,MEKK2mut-MEK5,MEKK3 confirm
CCC(C(=O)N1CCN(S(=O)(=O)c2ccc(F)cc2)CC1)c1ccccc1 (stereo not given),/,1.3,/,/,96.0,-4.4,/,/,/
COC(=O)CCC(=O)OC1(C)C(=O)C2=CN(Cc3ccc4c(c3)OCO4)C(c3ccc(OC)cc3)=CC2=C(Br)C1=O (stereo not given),53.0*,3.5,83.0,/,114.0,0.6,102.0,0.0,104.0
Cc1ccc(C)c(-c2ccc(=O)n(Cc3ccc(F)cc3Cl)n2)c1,34.0*,-3.4,128.0*,132.0,97.0,-2.5,100.0,0.0,104.0
COc1ccc(NS(=O)(=O)c2cn(C)cn2)c(OC)c1,4.0,10.6,100.0,98.0,102.0,-0.1,/,/,/
CCCCn1c(N)c(N(CC(C)C)C(=O)CCC2CCCCC2)c(=O)[nH]c1=O,7.0,-11.9,99.0,105.0,97.0,1.6,/,/,/
CCCOP(=O)(OCCC)C(Nc1cccc(C(F)(F)F)c1)c1ccc(C)cc1 (stereo not given),7.0,-29.4,103.0,108.0,97.0,0.8,/,/,/
COc1ccc(CCNC(=O)CSc2nc(O)cc(=O)[nH]2)cc1OC,29.0,0.4,134.0*,114.0,102.0,-1.3,106.0,10.0,110.0
COc1ccc(C(CCNC(C)c2ccccc2)c2ccc(F)cc2)cc1 (stereo not given),46.0,-86.1,107.0,156.0*,99.0,14.7,124.0,6.0,103.0
CN(Cc1ccccc1)CC(O)COc1ccc(CNCCCOc2cccnc2)cc1 (stereo not given),33.0,3.7,101.0,139.0*,97.0,4.7,144.0,34.0,110.0
COc1ccc(N2CCN(C(=O)Cn3cnc4c(cnn4-c4ccc(C)cc4)c3=O)CC2)cc1,1.0,2.1,129.0*,116.0,101.0,0.8,105.0,-5.0,100.0
O=C(NCc1ccco1)Nc1cccc([N+](=O)[O-])c1,-5.0,1.9,100.0,97.0,93.0,-0.6,/,/,/
COC(=O)c1ccc(S(=O)(=O)N2CCCN(Cc3cccc(Br)c3F)CC2)n1C,-38.0,-1.0,73.0*[inhibitor],53.0*[inhibitor],98.0,3.6,95.0,-4.0,98.0
COC1CCN(Cc2cn(Cc3ccccc3)nc2-c2cc3ccccc3o2)CC1,24.0,-15.5,85.0,140.0*,96.0,2.6,120.0,2.0,98.0
CCOc1ccc2nc3cc(NCc4ccc(OC)cc4)ccc3c(N)c2c1,139.0*,-1.6,82.0*[inhibitor],163.0*,243.0,42.7,220.0*,170.0*,98.0
CCN(CC)CCCNC(=O)c1sc2nc(-c3ccc(F)cc3)cn2c1C,26.0,15.8,120.0,138.0*,95.0,-0.6,109.0,6.0,103.0
CCOC(=O)Cc1csc(NC(=S)NC(=O)c2ccccc2)n1,0.0,-8.9,126.0,108.0,98.0,41.0,/,/,/
CC1=CC(C)(C)N2C(=O)C3(N=C(N)NC(Nc4ccccc4)=N3)c3cc(C)cc1c32 (stereo not given),33.0*,-9.2,121.0,154.0*,101.0,1.7,137.0,14.0,102.0
CCCN1CCC(=O)N(CCO)CC1,-1.0,3.3,100.0,104.0,96.0,0.5,/,/,/
O=C(NCCCN1CCN(CCCNC(=O)c2cc([N+](=O)[O-])ccc2Cl)CC1)c1cc([N+](=O)[O-])ccc1Cl,24.0,7.5,91.0,206.0*,97.0,0.3,205.0,79.0*,105.0
Cc1ccc(-n2c([S-])c(C(=O)Nc3ccc(OC(F)F)cc3)[n+]3ccc(C(=O)NCCO)cc23)cc1C,-10.0,-12.5,86.0,63.0*[inhibitor],102.0,3.6,84.0,-9.0,99.0
CCc1sc(C(=O)NNC(=O)c2cncc(Br)c2)cc1C,/,-11.0,/,/,99.0,-0.5,/,/,/
C=CCOc1ccccc1CN1CCC(Oc2cc(C(=O)NC3CC3)ccc2OC)CC1,5.0,-6.9,102.0,104.0,97.0,7.4,/,/,/
CC(C(=O)NCc1cccnc1)N1C(=O)c2ccccc2C1=O (stereo not given),10.0,-8.1,126.0*,121.0,87.0,-0.8,95.0,-2.0,99.0
COc1cc(/C=C/C(=O)CC(=O)/C=C/c2ccc(O)c(OC)c2)ccc1O,40.0*,-188.0,75.0,14.0*,268.0,214.3*,88.0,-6.0,88.0
Cc1nc2sccn2c(=O)c1S(=O)(=O)N1CCN(c2cccc(Cl)c2)CC1,0.0,-28.7,103.0,100.0,102.0,0.9,/,/,/
SMILES,MEKK2mut PB1 HTS,CRFBP-R2 block,MEKK3 PB1 HTS,MEKK2 WT-MEK5,ABCB6 inh 2,CRFBP-R2 agonist,MEKK2wt confirm,MEKK2mut-MEK5,MEKK3 confirm
COc1ccc(-c2nn(-c3ccccc3)cc2CNCc2cccnc2)c(F)c1,-6.0,31.5,110.0,104.0,95.0,-2.1,/,/,/
COC(=O)C1C2OC(C(Br)C2Br)C1C(=O)OC (stereo not given),/,-10.9,/,/,99.0,0.0,/,/,/
N#CC1(NC(=O)CN2c3cccc4cccc(c34)S2(=O)=O)CCCCC1,/,16.9,/,/,97.0,0.1,/,/,/
CN(c1ccc(F)cc1)S(=O)(=O)c1ccc(Cl)c(C(=O)Nc2ccc3c(c2)CCC3)c1,1.0,-9.0,134.0*,111.0,90.0,2.7,104.0,-5.0,101.0
Cn1c(NC(=O)c2ccc(Cl)cc2)cc(=O)n(C)c1=O,0.0,1.8,136.0*,107.0,?,-0.6,104.0,-5.0,104.0
Cc1ccc(CNC(=O)CCC2CCCN(C(=O)CCC(F)(F)F)C2)o1 (stereo not given),-11.0,-5.8,97.0,87.0,95.0,-0.3,/,/,/
CN(CC(=O)Nc1cccc(F)c1)C(=O)CCc1nc2sc3c(c2c(=O)[nH]1)CCCC3,/,-4.8,/,/,100.0,0.4,/,/,/
CC1CCN(C(=O)c2ccc(NS(=O)(=O)c3ccccc3)cc2)CC1,13.0,0.1,109.0,113.0,96.0,-1.7,/,/,/
COc1cccc(OC)c1C(=O)Nc1cccc(S(=O)(=O)Nc2ccccc2Cl)c1,/,1.7,/,/,99.0,1.2,/,/,/
CC(C)C[C@H](NC(=O)[C@@H]1Cc2c([nH]c3ccccc23)C2c3ccccc3C(=O)N21)C(=O)N1CCC[C@@H]1C(=O)O (stereo not given in full),-1.0,-10.6,100.0,100.0,93.0,-0.8,/,/,/
O=S(=O)(c1ccccc1)N1CCCCC1CCc1ccccc1 (stereo not given),/,30.8,/,/,98.0,-0.9,/,/,/
Cc1cccc(C(=O)N(Cc2nc3ccccc3c(=O)[nH]2)C2CCCCC2)c1,-1.0,-27.6,74.0*[inhibitor],94.0,89.0,-2.2,100.0,9.0,102.0
Cc1ccc(S(=O)(=O)N2CCOCC2)cc1NC(=O)CSc1nnc2cc(C)c3ccccc3n12,4.0,0.2,141.0*,107.0,101.0,0.1,98.0,-5.0,95.0
Cc1ccc(CCNC(=O)c2nnc(CS(=O)(=O)c3ccccc3)o2)cc1,-1.0,-13.8,99.0,96.0,98.0,-0.7,/,/,/
Cc1ccnc(NC(=O)C2(c3cccs3)CCOCC2)c1,0.0,10.1,145.0*,107.0,93.0,-1.4,1.0*[inhibitor],-29.0,2.0*
